# Experimental data as given in PubChem BioAssay (EPA / NIEHS).
# Values joined by “and” are separate entries in the source; they are usually repeats but may differ in a detail not shown here. Equal values may be shown once. Results filed as inconclusive are left out. Where a structure was tested more than once in an assay, its records may differ in their call. Active and inactive are the calls of the source. Rule for the calls, unless noted: active = hit-call score of the fitted dose curve at least 0.9, where 1 is the maximum; inconclusive = response in the unintended direction; inactive = score below 0.9.
# What was measured:
# [1] = target: Agonist Androgen Response Element (ARE), AR (gene 367) (UniProt P10275); experiment: OT_AR_ARELUC_AG_1440: Odyssey Thera (OT) 24-hour CHO-K1 Luciferase Assay for Agonist Androgen Response Element (ARE) (AID 2283379)
# How it was run: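 Seed CHO-K1 cells; dose compounds for 24 h; add D-luciferin plus ATP in PBS; read luminescence. Signal increase relative to vehicle defines agonist activity, with at least 3 replicate wells per sample.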
# [2] = target: Estrogen receptor beta (Homo sapiens) (UniProt Q92731); experiment: OT_ER_ERbERb_1440: Odyssey Thera (OT) 24-hour HEK293T Protein-Complementation Assay for Estrogen Receptor-beta/-beta Homodimer (AID 2283380);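 note: fluorescence gain from ER beta LBD homodimer complementation read by laser scanning cytometry; scored as signal increase over DMSO baseline for both agonists and antagonists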
# How it was run: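 HEK293T cells stably expressing human ER-beta LBD (aa 310-547) PCA homodimer pair, dosed 24 h; formaldehyde-fixed, Draq5-stained. Readout: increase in nuclear (agonist) or nuclear plus cytoplasmic (antagonist) fluorescence intensity versus DMSO, gain-of-signal fitting.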
# [3] = target: Estrogen receptor (Homo sapiens) (UniProt P03372); experiment: OT_ERa_GFPERaERE_0480: Odyssey Thera (OT) 8-hour HeLa Transcription Induction Assay for Estrogen Receptor (AID 2283381; active = hit-call score of the fitted dose curve at least 0.9, where 1 is the maximum; inactive = score below 0.9)
# How it was run: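 Fluorescent reporter signal, imaged by microscopy and scored with image-analysis algorithms, was taken 8 h after chemical dosing of HeLa cells; activity was fitted upward relative to DMSO.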
# [4] = target: human Norepinephrine Transporter (NET), SLC6A2 (gene 6530) (UniProt P23975); experiment: NVS_TR_hNET: NovaScreen (NVS) Transporter Assay for human Norepinephrine Transporter (NET) (AID 2283377);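 note: cell-free membrane protein extracted from CHO cells expressing human NET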
# How it was run: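 Radioligand binding to human NET in cell-free CHO-derived protein preparations, read by filter-based scintillation counting 1 hour after dosing. Loss of signal versus DMSO baseline indicated displacement; primary screening in duplicate at 25 uM, actives then titrated.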
# [5] = target: mouse Estrogen Receptor alpha (Era), Esr1 (gene 13982) (UniProt P19785); experiment: NVS_NR_mERa: NovaScreen (NVS) Nuclear Receptor Binding Assay for mouse Estrogen Receptor alpha (Era) (AID 2283378);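 note: hit means loss of bound radioligand signal relative to DMSO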
# How it was run: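 Measurements come from scintillation counting after filtration, taken 18 hours after chemicals were added to a cell-free mouse Era preparation with radioligand. Screening was duplicate at 25 uM, with concurrent positive and negative controls and confirmatory concentration series for actives.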
# [6] = target: rat Serotonin Transporter (SERT), Slc6a4 (gene 25553) (UniProt P31652); experiment: NVS_TR_rSERT: NovaScreen (NVS) Transporter Assay for rat Serotonin Transporter (SERT) (AID 2283375)
# How it was run: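 Using rat forebrain membrane SERT, test chemicals compete with a radioligand for 1 hour, and bound counts are taken by filter-based scintillation. Screening starts at 25 uM in duplicate, followed by concentration series for actives.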
# [7] = target: Norway rat Vesicular Monoamine Transporter (VMAT2), neurotransmitter transporter, Slc18a2 (gene 25549) (UniProt Q01827); experiment: NVS_TR_rVMAT2: NovaScreen (NVS) Transporter Assay for Norway rat Vesicular Monoamine Transporter (VMAT2), neurotransmitter transporter (AID 2283376);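 note: actives lower the bound radioligand signal below the DMSO level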
# How it was run: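 Rat forebrain tissue preparation used in a cell-free radioligand binding format; displacement read by filter-based scintillation counting 1 hour after dosing. Primary screen in duplicate at 25 uM, actives then run in concentration series; loss of signal versus DMSO baseline.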
# [8] = target: Bile acid receptor (Homo sapiens) (UniProt Q96RI1); experiment: OT_FXR_FXRSRC1_0480: Odyssey Thera (OT) 8-hour HEK293T Protein-Complementation Assay for Farnesoid X receptor/SRC-1 Co-activator (AID 2283383)
# How it was run: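 Human kidney HEK293T cells carried FXR/SRC-1 fragment-complementation constructs. Compounds were added and incubated 8 h. Reporter reassembly upon receptor–co-activator interaction was then quantified by fluorescence, with curves fitted in the positive direction relative to DMSO.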
# [9] = target: Bile acid receptor (Homo sapiens) (UniProt Q96RI1); experiment: OT_FXR_FXRSRC1_1440: Odyssey Thera (OT) 24-hour HEK293T Protein-Complementation Assay for Farnesoid X receptor/SRC-1 Co-activator (AID 2283384)
# How it was run: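 Compounds are applied to human kidney HEK293T cells expressing bait and prey fused to reporter protein fragments; after 24 h, reconstituted reporter fluorescence is measured. Activity is fitted as signal gain over DMSO.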
# [10] = target: Estrogen receptor (Homo sapiens) (UniProt P03372); experiment: OT_ERa_GFPERaERE_0120: Odyssey Thera (OT) 2-hour HeLa Transcription Induction Assay for Estrogen Receptor (AID 2283382)
# How it was run: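 HeLa, 384-well, 2 h chemical exposure; GFP reporter induction (ERE), fluorescence microscopy; high content image analysis; positive fitting direction vs DMSO.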
# Sequence of Norway rat Vesicular Monoamine Transporter (VMAT2), neurotransmitter transporter, Slc18a2 (gene 25549) (Q01827 whole entry, looked up): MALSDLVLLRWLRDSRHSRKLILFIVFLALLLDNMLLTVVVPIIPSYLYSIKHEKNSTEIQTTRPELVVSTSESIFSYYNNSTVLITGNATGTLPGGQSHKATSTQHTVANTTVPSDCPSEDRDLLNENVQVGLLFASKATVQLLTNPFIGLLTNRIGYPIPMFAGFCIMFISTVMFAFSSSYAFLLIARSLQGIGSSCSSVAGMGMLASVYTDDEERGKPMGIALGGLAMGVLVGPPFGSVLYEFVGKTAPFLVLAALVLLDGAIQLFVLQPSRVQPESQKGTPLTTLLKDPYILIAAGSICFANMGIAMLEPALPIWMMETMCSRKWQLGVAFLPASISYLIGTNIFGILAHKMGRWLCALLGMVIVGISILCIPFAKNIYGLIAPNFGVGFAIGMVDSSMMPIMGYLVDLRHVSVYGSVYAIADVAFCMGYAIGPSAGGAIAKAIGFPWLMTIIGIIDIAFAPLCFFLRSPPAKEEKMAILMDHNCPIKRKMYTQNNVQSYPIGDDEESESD
# Sequence of Agonist Androgen Response Element (ARE), AR (gene 367) (P10275 whole entry, looked up): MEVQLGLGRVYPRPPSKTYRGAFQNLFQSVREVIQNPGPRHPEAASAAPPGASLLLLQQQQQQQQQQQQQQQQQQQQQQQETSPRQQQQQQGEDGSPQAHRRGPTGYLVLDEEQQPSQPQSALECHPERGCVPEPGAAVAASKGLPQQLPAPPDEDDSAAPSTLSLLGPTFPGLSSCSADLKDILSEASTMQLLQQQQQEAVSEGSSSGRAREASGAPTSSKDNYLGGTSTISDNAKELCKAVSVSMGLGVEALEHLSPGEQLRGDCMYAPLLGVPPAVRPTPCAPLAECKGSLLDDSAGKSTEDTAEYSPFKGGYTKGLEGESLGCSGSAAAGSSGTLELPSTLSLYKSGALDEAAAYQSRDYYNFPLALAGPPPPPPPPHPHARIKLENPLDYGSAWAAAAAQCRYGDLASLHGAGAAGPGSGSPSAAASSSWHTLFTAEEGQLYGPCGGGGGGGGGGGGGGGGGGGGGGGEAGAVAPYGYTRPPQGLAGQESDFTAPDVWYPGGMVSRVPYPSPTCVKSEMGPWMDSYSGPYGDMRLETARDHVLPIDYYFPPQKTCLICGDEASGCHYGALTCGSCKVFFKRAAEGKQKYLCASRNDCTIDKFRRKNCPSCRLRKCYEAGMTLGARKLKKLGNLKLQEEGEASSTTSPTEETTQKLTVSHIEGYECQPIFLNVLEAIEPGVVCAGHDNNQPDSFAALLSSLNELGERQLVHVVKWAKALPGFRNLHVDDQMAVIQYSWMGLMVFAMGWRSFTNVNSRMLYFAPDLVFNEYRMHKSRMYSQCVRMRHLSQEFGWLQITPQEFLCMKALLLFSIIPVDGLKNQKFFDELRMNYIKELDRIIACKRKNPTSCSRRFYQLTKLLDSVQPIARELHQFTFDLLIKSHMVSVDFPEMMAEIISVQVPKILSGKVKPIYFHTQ
# Sequence of Bile acid receptor (Homo sapiens) (Q96RI1 whole entry, looked up, the tested form may be a part): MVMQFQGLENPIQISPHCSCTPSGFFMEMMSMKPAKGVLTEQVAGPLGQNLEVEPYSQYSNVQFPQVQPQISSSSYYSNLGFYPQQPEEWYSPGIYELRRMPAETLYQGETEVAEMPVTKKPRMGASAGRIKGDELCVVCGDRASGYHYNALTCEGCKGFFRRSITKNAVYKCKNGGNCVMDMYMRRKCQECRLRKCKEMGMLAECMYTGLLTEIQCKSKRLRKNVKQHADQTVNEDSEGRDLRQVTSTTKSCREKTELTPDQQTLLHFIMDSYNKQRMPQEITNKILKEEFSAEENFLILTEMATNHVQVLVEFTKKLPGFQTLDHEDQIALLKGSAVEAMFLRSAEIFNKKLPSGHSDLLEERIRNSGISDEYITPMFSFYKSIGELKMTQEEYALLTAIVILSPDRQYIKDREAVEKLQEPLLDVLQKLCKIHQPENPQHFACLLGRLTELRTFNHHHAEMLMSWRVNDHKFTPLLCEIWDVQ
# Sequence of Estrogen receptor beta (Homo sapiens) (Q92731 whole entry, looked up, the tested form may be a part): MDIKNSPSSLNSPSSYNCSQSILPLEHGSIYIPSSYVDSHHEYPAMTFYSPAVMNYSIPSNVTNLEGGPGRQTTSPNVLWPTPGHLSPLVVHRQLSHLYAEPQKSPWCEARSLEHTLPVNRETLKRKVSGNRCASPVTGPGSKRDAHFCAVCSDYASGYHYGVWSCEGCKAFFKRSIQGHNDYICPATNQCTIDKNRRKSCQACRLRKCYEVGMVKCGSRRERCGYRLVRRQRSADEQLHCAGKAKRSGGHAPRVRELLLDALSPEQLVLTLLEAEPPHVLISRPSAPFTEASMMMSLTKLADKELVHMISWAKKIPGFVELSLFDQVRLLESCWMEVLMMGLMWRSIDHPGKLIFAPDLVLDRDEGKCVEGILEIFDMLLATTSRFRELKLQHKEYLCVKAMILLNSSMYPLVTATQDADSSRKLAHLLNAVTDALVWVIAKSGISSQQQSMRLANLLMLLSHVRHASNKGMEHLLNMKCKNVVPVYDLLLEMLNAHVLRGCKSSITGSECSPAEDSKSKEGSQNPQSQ
# Sequence of human Norepinephrine Transporter (NET), SLC6A2 (gene 6530) (P23975 whole entry, looked up): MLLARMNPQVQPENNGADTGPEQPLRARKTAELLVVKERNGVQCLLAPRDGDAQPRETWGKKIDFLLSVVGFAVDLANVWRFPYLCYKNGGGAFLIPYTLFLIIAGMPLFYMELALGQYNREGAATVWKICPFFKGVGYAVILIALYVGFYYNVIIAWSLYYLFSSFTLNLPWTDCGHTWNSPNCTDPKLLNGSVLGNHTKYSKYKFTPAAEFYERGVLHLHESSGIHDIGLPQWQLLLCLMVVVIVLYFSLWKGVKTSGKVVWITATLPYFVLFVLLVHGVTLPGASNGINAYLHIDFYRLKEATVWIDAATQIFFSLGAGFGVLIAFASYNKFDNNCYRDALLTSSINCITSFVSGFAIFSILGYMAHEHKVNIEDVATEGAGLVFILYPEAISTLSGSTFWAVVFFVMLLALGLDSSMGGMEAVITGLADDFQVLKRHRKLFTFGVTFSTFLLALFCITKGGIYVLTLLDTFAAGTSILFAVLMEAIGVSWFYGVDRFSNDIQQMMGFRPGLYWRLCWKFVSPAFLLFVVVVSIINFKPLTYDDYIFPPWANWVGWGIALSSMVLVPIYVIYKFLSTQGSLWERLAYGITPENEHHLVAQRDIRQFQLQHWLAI
# Sequence of mouse Estrogen Receptor alpha (Era), Esr1 (gene 13982) (P19785 whole entry, looked up): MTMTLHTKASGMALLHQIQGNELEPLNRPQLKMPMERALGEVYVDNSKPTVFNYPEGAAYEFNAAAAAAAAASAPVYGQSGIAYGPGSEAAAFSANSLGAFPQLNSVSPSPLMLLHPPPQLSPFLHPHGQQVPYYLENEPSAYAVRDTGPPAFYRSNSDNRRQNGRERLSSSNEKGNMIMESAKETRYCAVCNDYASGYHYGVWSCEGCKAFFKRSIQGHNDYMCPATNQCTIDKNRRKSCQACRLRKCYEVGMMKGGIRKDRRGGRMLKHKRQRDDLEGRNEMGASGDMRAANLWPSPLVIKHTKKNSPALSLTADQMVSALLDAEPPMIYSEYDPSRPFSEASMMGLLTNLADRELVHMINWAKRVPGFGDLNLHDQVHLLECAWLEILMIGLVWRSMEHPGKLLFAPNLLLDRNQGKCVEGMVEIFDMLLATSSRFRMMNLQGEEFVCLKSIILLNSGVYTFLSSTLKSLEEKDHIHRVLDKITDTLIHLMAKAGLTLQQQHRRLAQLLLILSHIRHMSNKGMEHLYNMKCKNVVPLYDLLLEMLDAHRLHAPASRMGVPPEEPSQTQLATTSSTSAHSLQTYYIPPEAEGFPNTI
# Sequence of rat Serotonin Transporter (SERT), Slc6a4 (gene 25553) (P31652 whole entry, looked up): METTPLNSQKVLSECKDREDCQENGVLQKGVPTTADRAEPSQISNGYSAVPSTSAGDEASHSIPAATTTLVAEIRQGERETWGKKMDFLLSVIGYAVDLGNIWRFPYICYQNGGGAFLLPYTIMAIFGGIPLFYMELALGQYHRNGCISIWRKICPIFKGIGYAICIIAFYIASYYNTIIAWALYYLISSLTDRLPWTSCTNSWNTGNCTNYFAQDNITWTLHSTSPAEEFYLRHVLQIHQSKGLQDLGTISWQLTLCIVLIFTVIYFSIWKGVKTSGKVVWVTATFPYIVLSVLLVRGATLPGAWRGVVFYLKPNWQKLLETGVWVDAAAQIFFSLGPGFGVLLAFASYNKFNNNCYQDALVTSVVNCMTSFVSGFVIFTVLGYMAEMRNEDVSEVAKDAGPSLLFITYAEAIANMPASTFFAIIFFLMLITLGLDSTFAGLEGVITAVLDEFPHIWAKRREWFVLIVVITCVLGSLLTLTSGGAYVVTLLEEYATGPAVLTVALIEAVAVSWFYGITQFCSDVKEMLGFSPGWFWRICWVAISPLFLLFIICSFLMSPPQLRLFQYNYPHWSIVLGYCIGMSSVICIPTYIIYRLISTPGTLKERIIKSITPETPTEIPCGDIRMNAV
# Sequence of Estrogen receptor (Homo sapiens) (P03372 whole entry, looked up): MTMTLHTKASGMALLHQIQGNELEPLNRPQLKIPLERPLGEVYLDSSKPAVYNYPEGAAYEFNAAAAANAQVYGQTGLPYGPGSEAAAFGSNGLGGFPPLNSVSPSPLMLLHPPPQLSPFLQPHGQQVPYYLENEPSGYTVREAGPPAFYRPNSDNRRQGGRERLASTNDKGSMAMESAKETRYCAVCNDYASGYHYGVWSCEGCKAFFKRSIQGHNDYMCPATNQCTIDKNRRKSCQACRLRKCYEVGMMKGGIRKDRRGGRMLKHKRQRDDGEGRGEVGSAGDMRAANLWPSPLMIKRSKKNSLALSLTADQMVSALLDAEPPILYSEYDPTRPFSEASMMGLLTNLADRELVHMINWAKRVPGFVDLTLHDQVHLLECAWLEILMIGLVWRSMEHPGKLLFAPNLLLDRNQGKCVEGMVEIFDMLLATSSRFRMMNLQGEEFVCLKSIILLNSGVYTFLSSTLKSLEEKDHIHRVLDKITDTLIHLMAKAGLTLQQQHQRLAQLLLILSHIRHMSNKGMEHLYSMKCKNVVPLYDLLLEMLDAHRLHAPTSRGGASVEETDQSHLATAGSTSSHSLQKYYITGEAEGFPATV
structure (smiles),measurement,setting,value
CO/C=C(/C(=O)OC)c1ccccc1Oc1cc(Oc2ccccc2C#N)ncn1,outcome,[1],inactive
same,outcome,[2],inactive
same,outcome,[3],inactive
CON(C)C(=O)Nc1ccc(Cl)c(Cl)c1,AC50,[4],25 µM (active)
same,outcome,[4],inactive
same,outcome,[5],inactive
same,outcome,[3],inactive
COc1nc(C)nc(NC(=O)NS(=O)(=O)c2ccccc2CCC(F)(F)F)n1,outcome,[6],inactive
CCOC(=O)C(Cl)Cc1cc(-n2nc(C)n(C(F)F)c2=O)c(F)cc1Cl (centres undefined),outcome,[7],inactive
same,outcome,[3],inactive
same,AC50,[8],22.4 µM (active)
same,outcome,[9],inactive
COc1nc(NC(C)C)nc(NC(C)C)n1,outcome,[6],inactive
same,outcome,[2],inactive
same,outcome,[3],inactive
same,outcome,[10],inactive
same,outcome,[8],inactive
CN(C)C(=S)SSC(=S)N(C)C,outcome,[1],inactive
same,outcome,[2],inactive
same,AC50,[3],83.4 µM (active)
same,outcome,[8],inactive
C=CCC1=C(C)C(OC(=O)C2C(C=C(C)C)C2(C)C)CC1=O (centres undefined),outcome,[4],inactive
same,outcome,[5],inactive
same,outcome,[3],inactive
same,outcome,[10],inactive
same,AC50,[8],14.9 µM (active)
same,AC50,[9],75 µM (active)
N#Cc1nn(-c2c(Cl)cc(C(F)(F)F)cc2Cl)c(N)c1S(=O)C(F)(F)F (centres undefined),outcome,[1],inactive
same,outcome,[2],inactive
same,outcome,[3],inactive
same,AC50,[8],35 µM (active)
same,AC50,[9],33 µM (active)
CCOC(=O)CC(SP(=S)(OC)OC)C(=O)OCC (centres undefined),outcome,[1],inactive
same,outcome,[3],inactive
same,outcome,[10],inactive
N#CC(CCc1ccc(Cl)cc1)(Cn1cncn1)c1ccccc1 (centres undefined),outcome,[1],inactive
same,outcome,[2],inactive
same,outcome,[3],inactive
O=C(Nc1ccccc1)Nc1ccnc(Cl)c1,outcome,[6],inactive
same,AC50,[7],6.12 µM (active)
same,outcome,[1],inactive
same,outcome,[3],inactive
same,outcome,[9],inactive
COc1ccc(C(c2ccc(OC)cc2)C(Cl)(Cl)Cl)cc1,outcome,[7],inactive
same,outcome,[4],inactive
same,AC50,[5],3.48 µM (active)
same,AC50,[2],4.01 µM (active) and 3.74 µM (active) and 3.97 µM (active)
same,AC50,[3],3.09 µM (active) and 3.24 µM (active) and 3.47 µM (active)
same,AC50,[8],32.1 µM (active) and 35 µM (active) and 27 µM (active)
same,AC50,[9],30.4 µM (active) and 35.6 µM (active) and 28.4 µM (active)
CC1COC(Cn2cncn2)(c2ccc(Oc3ccc(Cl)cc3)cc2Cl)O1 (centres undefined),outcome,[7],inactive
same,AC50,[4],12 µM (active)
same,outcome,[2],inactive
same,outcome,[3],inactive
same,AC50,[8],11.2 µM (active)
Oc1ccccc1-c1ccccc1,AC50,[4],15 µM (active)
same,outcome,[2],inactive
same,outcome,[3],inactive
CCCCOC(=O)c1ccccc1C(=O)OCCCC,AC50,[5],25 µM (active)
same,outcome,[5],inactive
same,AC50,[2],33.4 µM (active) and 37.5 µM (active) and 31.9 µM (active)
same,AC50,[3],34.7 µM (active) and 31.9 µM (active) and 23.8 µM (active)
CCNc1nc(Cl)nc(NC(C)C)n1,AC50,[5],6.81 µM (active)
same,outcome,[5],inactive
same,outcome,[2],inactive
same,outcome,[3],inactive
CC1=C(C(=O)Nc2ccccc2)SCCO1,AC50,[4],11.6 µM (active)
same,outcome,[1],inactive
same,outcome,[2],inactive
same,outcome,[3],inactive
same,outcome,[10],inactive
same,outcome,[8],inactive
same,outcome,[9],inactive
CCCCNC(=O)n1c(NC(=O)OC)nc2ccccc21,outcome,[1],inactive
same,outcome,[2],inactive
same,outcome,[3],inactive
same,outcome,[8],inactive
same,outcome,[9],inactive
Cc1cc(Cl)ccc1OCC(=O)O,outcome,[6],inactive
same,AC50,[1],24 µM (active)
same,outcome,[1],inactive
same,outcome,[3],inactive
C=CC1(C)OC(=O)N(c2cc(Cl)cc(Cl)c2)C1=O (centres undefined),AC50,[5],10.1 µM (active)
same,outcome,[5],inactive
same,outcome,[2],inactive
same,outcome,[3],inactive
same,outcome,[8],inactive
same,AC50,[9],34.2 µM (active)
same,outcome,[9],inactive
CC(C)Oc1cc(-n2nc(C(C)(C)C)oc2=O)c(Cl)cc1Cl,outcome,[1],inactive
same,outcome,[2],inactive
same,outcome,[3],inactive
same,AC50,[8],29.5 µM (active)
same,AC50,[9],58.7 µM (active)
CCCCNC(=O)OCC#CI,AC50,[7],1.59 µM (active) and 4.96 µM (active)
same,AC50,[4],9.04 µM (active) and 9.55 µM (active)
same,outcome,[5],inactive
same,outcome,[2],inactive
same,AC50,[3],86.8 µM (active)
CCCCC(CC)COC(=O)c1ccccc1C(=O)OCC(CC)CCCC (centres undefined),outcome,[7],inactive
same,outcome,[2],inactive
same,outcome,[3],inactive
same,outcome,[8],inactive
same,outcome,[9],inactive
